Reference: PubChem BioAssay (Tox21)
Records with an inconclusive call do not appear. Active and inactive are the calls of the source. Unless noted, calls come from the whole dose curve; as a rule, active = well fitted curve in the direction sought with a large enough effect in the repeat runs; inconclusive = weak or mixed curves; inactive = no such curve, though single readings can be large; an effect the other way counts as inactive or inconclusive.

Key:
[1] = qHTS assay to identify small molecule antagonists of the TGF-beta/Smad signaling pathway - cell viability counter screen (AID 1346824); note: nearly all actives have a fitted effect of over 50% in size
How it was run: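 SBE-bla HEK 293T cells were plated overnight at 37 C, then given compounds in DMSO plus TGF-beta1 (added as 0.25 ng/mL solution) for 5 hr. After the bla read, CellTiter-Glo was added to the same wells and luminescence read after 30 min at room temperature.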

[2] = qHTS assay to identify small molecule agonists of the TGF-beta/Smad signaling pathway - cell viability counter screen (AID 1346829); note: top concentration of the series differs between compounds; nearly all actives have a fitted effect of over 45% in size
How it was run: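 In parallel with the Smad reporter read, viability of HEK 293T cells stably carrying SBE-bla is quantified by ATP luminescence following 5 hr compound treatment.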

[3] = qHTS assay to identify small molecule agonists of the TGF-beta/Smad signaling pathway (AID 1346859; active = well fitted activation curve with a large enough effect in the signal ratio in the repeat runs, not every such curve was filed as active; the % refers to the signal ratio; note: series mostly up to about 77 µM)
How it was run: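 Reporter line: HEK 293T with stably integrated SBE-controlled beta-lactamase. Compound exposure lasts 5 hr at 37 C and 5% CO2; substrate loading follows for 2 hr at room temperature, with emission read at 460 and 530 nm.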

[4] = molecular target: Thyrotropin-releasing hormone receptor (Homo sapiens) (UniProt P34981); experiment: qHTS assay to identify small molecule antagonists of the thyrotropin-releasing hormone receptor (TRHR) signaling pathway (AID 1346877; active = well fitted inhibition curve with a large enough effect in the repeat runs, not every such curve was filed as active; note: series mostly up to about 51 µM)
How it was run: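 Overnight-plated (18 h, 37 °C) HEK293 cells expressing TRHR were dye-loaded 2 h, treated with compound, then stimulated with TRH at 1 nM final. Fluorescence intensity was captured every second for 3 min.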

[5] = molecular target: Thyrotropin-releasing hormone receptor (Homo sapiens) (UniProt P34981); experiment: qHTS assay to identify small molecule agonists of the thyrotropin-releasing hormone receptor (TRHR) signaling pathway (AID 1346891; calls by dose curve;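 note: HEK293 cells expressing TRHR with calcium dye readout; series mostly up to about 58 µM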)
How it was run: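 Cells: TRHR-Hek293, seeded and incubated 18 h. Dye loading: 2 h at 37 °C. Compound added from DMSO stock by pin tool. Read-out: kinetic calcium fluorescence over 3 min.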

[6] = Human pregnane X receptor (PXR) small molecule agonists, qHTS cell viability counter screen (AID 1346977); note: nearly all actives have a fitted effect of over 50% in size
How it was run: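 Cytotoxicity counter screen run in the same wells as the PXR luciferase assay, using PXR-Luc HepG2 cells in charcoal-stripped serum medium. Viability: CellTiter-Fluor fluorescence after 24hr compound treatment.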

[7] = Caspase-3/7 induction in HepG2 cells by small molecules, qHTS assay (AID 1346978); note: nearly all actives have a fitted effect of over 15% in size
How it was run: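 Wild-type HepG2 cells (2,000/well) were settled 5 h at 37 C, 5% CO2, then exposed to compounds in DMSO for 17 h. Caspase-3/7 activity was read by luminescence 30 min after adding Caspase-Glo 3/7 reagent at room temperature.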

[8] = Caspase-3/7 induction in CHO-K1 cells by small molecules, qHTS cell viability counter screen (AID 1346979); note: nearly all actives have a fitted effect of over 35% in size
How it was run: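 Cytotoxicity counter screen run in parallel with the caspase-3/7 assay: CHO-K1 cells, 16hr compound treatment at 37C, then CellTiter-Fluor for 1hr before fluorescence reading.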

[9] = Caspase-3/7 induction in CHO-K1 cells by small molecules, qHTS assay (AID 1346980); note: nearly all actives have a fitted effect of over 15% in size
How it was run: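 Wild-type cells were seeded at 1,500 per well and settled 5 hr at 37 C, 5% CO2, then exposed to DMSO-dissolved compounds for 17 hr. Caspase-Glo 3/7 reagent was added, and luminescence was read after 30min at room temperature.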

[10] = Caspase-3/7 induction in HepG2 cells by small molecules, qHTS cell viability counter screen (AID 1346981); note: series mostly up to about 92 µM; nearly all actives have a fitted effect of over 30% in size
How it was run: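 Treatment of HepG2 cells with DMSO-delivered compounds ran 16 hr at 37 C following a 5-hr pre-incubation of 2,000 cells/well. CellTiter-Fluor fluorescence, read after 1 hr, served as the viability measure in a qHTS format.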
% is set by controls: 0 for no effect and ±100 for the full control effect.

Chain of Thyrotropin-releasing hormone receptor (Homo sapiens) (P34981 whole entry, looked up): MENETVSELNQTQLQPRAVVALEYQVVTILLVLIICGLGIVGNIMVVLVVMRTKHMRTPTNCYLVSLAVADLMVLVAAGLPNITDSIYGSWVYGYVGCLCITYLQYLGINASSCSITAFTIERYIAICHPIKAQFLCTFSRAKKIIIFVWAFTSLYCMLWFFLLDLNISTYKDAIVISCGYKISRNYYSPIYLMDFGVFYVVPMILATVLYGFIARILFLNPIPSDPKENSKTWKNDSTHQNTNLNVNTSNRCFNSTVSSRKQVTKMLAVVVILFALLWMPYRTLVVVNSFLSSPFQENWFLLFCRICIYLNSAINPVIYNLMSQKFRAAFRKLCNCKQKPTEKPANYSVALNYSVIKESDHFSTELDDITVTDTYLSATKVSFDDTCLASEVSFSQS

Cc1ccc2c(c1)C(=O)c1ccccc1C2=O
inactive: outcome [1] | outcome [2] | outcome [3] | outcome [4] | outcome [5] | outcome [6] | outcome [7] | Potency [8] | outcome [9] | outcome [10]

C=CCCCCCCCCC(=O)OCCCC
inactive: outcome [1] | outcome [2] | outcome [3] | outcome [4] | outcome [5] | outcome [6] | outcome [7] | Potency [8] | outcome [9]

CCCCCCCCCCCCCCCCCCOCCO
inactive: viability change, negative = cytotoxic [1] -1.95% [at 15.8 µM] | activity change, negative = cytotoxicity [2] -6.94% [at 15.8 µM] | activation [3] -0.657% [at 15.8 µM] | activity, negative = inhibition [4] 2.83% [at 10.5 µM] | activation [5] -0.279% [at 11.8 µM] | activity change, negative = cytotoxicity [6] 5.85% [at 19 µM] | caspase activation [7] 0.0407% [at 19 µM] | activity change, negative = cytotoxicity [8] -0.155% [at 19 µM] | caspase-3/7 activation [9] -1.25% [at 19 µM] | activity change, negative = cytotoxicity [10] 7.52% [at 19 µM]

C=CCOC(=O)CCCCCC
inactive: outcome [1] | outcome [2] | outcome [3] | outcome [4] | outcome [5] | outcome [6] | outcome [7] | Potency [8] | outcome [9] | outcome [10]

CC(Oc1cc(Cl)ccc1Cl)C(=O)O (stereo not drawn)
inactive: outcome [1] | outcome [2] | outcome [3] | outcome [4] | outcome [5] | outcome [6] | outcome [7] | Potency [8] | outcome [9]

COP(=O)(O)OP(=O)(O)OC
inactive: outcome [1] | outcome [2] | outcome [3] | outcome [4] | outcome [5] | outcome [6] | outcome [7] | Potency [8] | outcome [9] | outcome [10]

O=C1NC(c2ccccc2)(c2ccccc2)C(=O)N1COP(=O)(O)O
inactive: outcome [1] | outcome [2] | outcome [3] | outcome [4] | outcome [5] | outcome [6] | outcome [7] | Potency [8] | outcome [9] | outcome [10]

Cn1c(=O)c2c(ncn2CCO)n(C)c1=O
inactive: outcome [1] | outcome [2] | outcome [3] | outcome [4] | outcome [5] | outcome [6] | outcome [7] | Potency [8] | outcome [9] | outcome [10]

OCC(O)CN1CCN(c2ccccc2)CC1 (stereo not drawn)
inactive: outcome [1] | outcome [2] | outcome [3] | outcome [4] | outcome [5] | outcome [6] | outcome [7] | Potency [8] | outcome [9] | outcome [10]

Cc1c(NC(=O)c2cccnc2)c(=O)n(-c2ccccc2)n1C
inactive: outcome [1] | outcome [2] | outcome [3] | outcome [4] | outcome [5] | outcome [6] | outcome [7] | Potency [8] | outcome [9] | outcome [10]

CC12CCC(C1)C(C)(C)C2O (stereo not drawn)
inactive: outcome [1] | outcome [2] | outcome [3] | outcome [4] | outcome [5] | outcome [6] | outcome [7] | Potency [8] | outcome [9] | outcome [10]

N#Cc1ccccc1O
inactive: outcome [1] | outcome [2] | outcome [3] | outcome [4] | outcome [5] | outcome [6] | outcome [7] | Potency [8] | outcome [9] | outcome [10]

O=C1c2ccccc2C(=O)c2cc(Cl)ccc21
inactive: viability change, negative = cytotoxic [1] -4.61% [at 6.97 µM] | activity change, negative = cytotoxicity [2] 7.07% [at 6.97 µM] | activation [3] 1.62% [at 6.97 µM] | activity, negative = inhibition [4] -0.75% [at 4.65 µM] | activation [5] 0.0495% [at 5.23 µM] | activity change, negative = cytotoxicity [6] -0.0384% [at 8.39 µM] | caspase activation [7] -1.72% [at 8.39 µM] | activity change, negative = cytotoxicity [8] 9.78% [at 8.39 µM] | caspase-3/7 activation [9] -0.328% [at 8.39 µM] | activity change, negative = cytotoxicity [10] 3.18% [at 8.39 µM]

CCN1CCCC1CN (stereo not drawn)
inactive: outcome [1] | outcome [2] | outcome [3] | outcome [4] | outcome [5] | outcome [6] | outcome [7] | Potency [8] | outcome [9] | outcome [10]

CC1(C)O[C@H]2CC(=O)OC[C@]23[C@H]2CC[C@@]4(C)[C@H](c5ccoc5)OC(=O)[C@H]5O[C@]54[C@]2(C)C(=O)C[C@@H]13
inactive: outcome [1] | outcome [2] | outcome [3] | outcome [4] | outcome [5] | outcome [6] | outcome [7] | Potency [8] | outcome [9] | outcome [10]

CC1(C)Cc2cccc(N)c2O1
inactive: outcome [1] | outcome [2] | outcome [3] | outcome [4] | outcome [5] | outcome [6] | outcome [7] | Potency [8] | outcome [9] | outcome [10]

O=C(O)c1cc2ccccc2nc1C(=O)O
inactive: outcome [1] | outcome [2] | outcome [3] | outcome [4] | outcome [5] | outcome [6] | outcome [7] | Potency [8] | outcome [9] | outcome [10]

CCC(=O)CC
inactive: outcome [1] | outcome [2] | outcome [3] | outcome [4] | outcome [5] | outcome [6] | outcome [7] | Potency [8] | outcome [9] | outcome [10]

CC(=O)c1cc(C)oc1C
inactive: outcome [1] | outcome [2] | outcome [3] | outcome [4] | outcome [5] | outcome [6] | outcome [7] | Potency [8] | outcome [9] | outcome [10]

N#CCC(=O)NN
inactive: outcome [1] | outcome [2] | outcome [3] | outcome [4] | outcome [5] | outcome [6] | outcome [7] | Potency [8] | outcome [9] | outcome [10]

COC(C)(OC)OC
inactive: outcome [1] | outcome [2] | outcome [3] | outcome [4] | outcome [5] | outcome [6] | outcome [7] | Potency [8] | outcome [9] | outcome [10]

Nc1nnnn1-c1ccccc1
inactive: outcome [1] | outcome [2] | outcome [3] | outcome [4] | outcome [5] | outcome [6] | outcome [7] | Potency [8] | outcome [9] | outcome [10]

O=C(CN1CCNCC1)NC1CCCCC1
inactive: outcome [1] | outcome [2] | outcome [3] | outcome [4] | outcome [5] | outcome [6] | outcome [7] | Potency [8] | outcome [9] | outcome [10]

CC(=O)OCC(=O)Nc1cc(C#N)cc(NC(=O)COC(C)=O)c1Cl
inactive: outcome [1] | outcome [2] | outcome [3] | outcome [4] | outcome [5] | outcome [6] | outcome [7] | Potency [8] | outcome [9] | outcome [10]
